From PubChem
PI5P4K alpha inh – blocks human PI5P4K alpha kinase activity; P48426; PI5P4Kalpha enzyme, ADP-Glo luminescence, 60 min; active compounds read low; max response, %; hit rate 1.2% among 330,000; active = max response of -50% or lower; inconclusive = between -30% and -50%; inactive = -30% or higher; note: value at the top dose of about 77 µM; % is set by controls: 0 for no effect and ±100 for the full control effect
Target sequence (P48426 whole entry, looked up): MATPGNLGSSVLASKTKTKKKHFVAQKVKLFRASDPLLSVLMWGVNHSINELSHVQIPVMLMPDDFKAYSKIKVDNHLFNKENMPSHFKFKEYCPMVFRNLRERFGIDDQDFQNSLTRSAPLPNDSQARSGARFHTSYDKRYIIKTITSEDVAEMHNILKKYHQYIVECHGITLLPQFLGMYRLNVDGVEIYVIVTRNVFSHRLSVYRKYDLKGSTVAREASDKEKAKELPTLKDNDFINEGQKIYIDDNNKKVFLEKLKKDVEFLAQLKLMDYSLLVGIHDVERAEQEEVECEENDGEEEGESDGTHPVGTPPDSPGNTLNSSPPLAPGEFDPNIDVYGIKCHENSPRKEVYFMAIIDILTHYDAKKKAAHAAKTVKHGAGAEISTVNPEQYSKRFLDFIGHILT
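Single end-point luminescence (ADP-Glo) quantified ADP from PI5P4Kalpha turnover; ATP 5 microM final, 1 h at RT, 0.1% CHAPS and 0.28 mM EGTA in HEPES pH 7.4.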
G9a inh – blocks human histone lysine methyltransferase G9a; Q96KQ7; G9a H3K9 monomethylation, AlphaScreen, 2 h; Potency, µM (doses to about 102 µM), for the others: at the top dose activity, negative = inhibition, usual class: inhibitors; hit rate 8.8% among 350,000; note: potency is the fitted concentration of half-maximal effect; % is set by controls: 0 for no effect and ±100 for the full control effect; nearly all actives have a fitted effect of over 75% in size
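Using a bead-based AlphaScreen, monomethylated H3K9 product from 2 h room-temperature reactions (G9a 20 nM, peptide 500 nM, SAM 20 uM) was detected with 0.5 ug/mL rabbit anti-H3K9me1 antibody.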
HP1b chromo inh – HP1-beta chromodomain-methylated histone interaction inhibition; P83916; AlphaScreen HP1-beta / biotin-H3K9me3 peptide binding; Potency, µM (highest dose often 114 µM), for the others: at the highest dose activity change, negative = inhibition, most hits filed as inhibitors; hit rate 0.56% among 390,000; AID 540317; note: potency is the fitted concentration of half-maximal effect; nearly all actives have a fitted effect of over 70% in size
Target sequence (P83916 whole entry, looked up): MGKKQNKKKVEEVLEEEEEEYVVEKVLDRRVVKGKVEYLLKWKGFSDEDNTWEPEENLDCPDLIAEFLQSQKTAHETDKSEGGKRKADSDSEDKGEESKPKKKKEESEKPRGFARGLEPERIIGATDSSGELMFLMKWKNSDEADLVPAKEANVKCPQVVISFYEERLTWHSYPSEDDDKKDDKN
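AlphaScreen: HP1-beta (50 nM) preformed 30 min with biotin-H3(1-18)K9me3 peptide (50 nM) in PBS pH 7.4, 0.01% Tween-20. Compound added for 30 min at RT, then streptavidin donor/nickel chelate acceptor beads (10 ug/mL) for 30 min.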
PLK1 PBD inh – PLK1 (human) polo-box domain binding inhibition; hit rate 2.8% among 360,000; AID 720504; Potency, µM, inactives show max response, negative = inhibition, hits mostly inhibitors; Plk1 PBD binding of FITC phosphopeptide, fluorescence polarization; note: potency is the fitted concentration of half-maximal effect; series mostly up to about 57 µM; % is set by controls: 0 for no effect and ±100 for the full control effect; nearly all actives have a fitted effect of over 65% in size
JMJD2A Tudor – JMJD2A Tudor domain (human) inhibition; O75164; hit rate 4.4% among 390,000; AID 504339; AlphaScreen JMJD2A-Tudor / H3K4me3 peptide binding; Potency, µM (doses to about 114 µM), without a hit: at the top dose activity change, negative = inhibition, actives largely listed as inhibitors; note: potency is the fitted concentration of half-maximal effect; % is set by controls: 0 for no effect and ±100 for the full control effect; nearly all actives have a fitted effect of over 50% in size
BAZ2B inh – BAZ2B (human) inhibition; Q9UIF8; AlphaScreen BAZ2B-H3K14Ac peptide displacement; Potency, µM (highest dose often 114 µM), for inactives: at the top dose activity change, negative = inhibition, hits mostly inhibitors; hit rate 4.4% among 360,000; AID 504333; note: potency is the fitted concentration of half-maximal effect; % is set by controls: 0 for no effect and ±100 for the full control effect; nearly all actives have a fitted effect of over 60% in size
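Protein-peptide AlphaScreen: BAZ2B 50 nM, b-H3K14Ac 50 nM, 1x PBS pH 7.4 + 0.01% Tween-20. Preincubation 30 min RT; cpd 30 min RT (top 110 uM); beads 20 min RT, light-protected.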
Active calls of the source: *; ? = inconclusive; / = not tested or not shown; [ ] = another dose, or the depositor's remark. Hits are enriched below; roughly 12% of the tested compounds scored in any of these assays. Unless noted, calls come from the whole dose curve; as a rule, active = well fitted curve in the direction sought with a large enough effect; inconclusive = small, poorly fitted or top-dose-only effect, or another doubt; inactive = no such curve, though single readings can be large; an effect the other way counts as inactive or inconclusive.

SMILES	PI5P4K alpha inh	G9a inh	HP1b chromo inh	PLK1 PBD inh	JMJD2A Tudor	BAZ2B inh
O=S1(=O)N=C(Oc2ccccc2)c2ccccc21	-6.2	-1.6%[59 µM]	9.9%	-9.9%	89.1µM*	5.9%
CC(C)=CCC/C(C)=C/CC/C(C)=C/CC/C(C)=C/CC1=C(C)C(=O)c2ccccc2C1=O	-27.6	?	6.6%	-12.0%	-33.1%	?
COc1cccc(NC(=O)Cn2nnc(C(=O)Nc3ccccc3)c2N)c1	/	-33.2%	3.8%	-6.5%	-18.8%	-2.2%
Cc1cccc(C(=O)Nc2ccc(N3CCC(CCN4CCOCC4)CC3)c(C(=O)O)c2)c1	/	-6.1%[12.7 µM]	16.0%	/	-25.0%	31.6µM*
CCn1c(CN2CCCCC2)nc2cc(NC(=O)COc3ccccc3C(C)(C)C)ccc21	/	-25.5%[59 µM]	49.3%	/	-5.6%	-25.2%
CCc1ccc(NC(=O)c2ccc3c(O)c(S(=O)(=O)c4ccccc4)c(=O)[nH]c3c2)cc1	/	-16.3%[59 µM]	32.1%	/	-22.0%	-20.6%
C[C@]12CC[C@@H](O)C[C@@H]1CC[C@@H]1[C@@H]2CC[C@]2(C)C=CC[C@@H]12	/	28.9%[59 µM]	/	/	/	/
Cc1oc(-c2ccc(Cl)cc2)nc1CN1CCCC(C(=O)NCCc2ccc(Cl)cc2)C1 (stereo not drawn)	/	?	8.9%	/	?	-34.0%
CCCc1nc2oc(C(=O)c3ccccc3)c(N)c2c2c1COC(C)(C)C2	-1.9	?	34.6%	0.5%	-0.4%	-3.7%
Cc1ccc(N2C(=O)/C(=C\c3ccco3)SC2=S)cc1	?	-6.0%[12.7 µM]	-14.9%	-6.4%	-32.4%	56.2µM*
O=C(NC1CCCCC1)C(=S)N1CCOCC1	3.1	?	-2.4%	23.8µM*	-2.8%	-6.9%
CCOC(=O)C1(C)Oc2ccccc2C(C(=O)OC)=C1C(=O)OC (stereo not drawn)	?	28.2µM*	62.7%	?	2.7%	/
CC(=O)Oc1ccc(Cn2c(C)c(C(=O)NCc3cccc(C(F)(F)F)c3)sc2=O)cc1	2.5	/	/	-4.4%	/	/
CC1CN(C(=O)CSc2nnc3c(Cl)cc(Cl)cn23)CC(C)O1 (stereo not drawn)	-7.2	79.4µM*	35.1%	-7.0%	-1.7%	-3.4%
C#CCOCCOCCOCCNc1nc(N2CCN(C(=O)[C@H](Cc3cc4ccccc4[nH]3)n3cc([C@@H](N)C(C)CC)nn3)CC2)nc(N2CCN(C(=O)[C@H](CCCCN)n3cc([C@@H](N)CO)nn3)CC2)n1 (stereo partly drawn)	/	14.0%[12.7 µM]	/	/	/	25.1µM*
O=C(CCCC(=O)OCC(=O)c1cccs1)Nc1ccc(Oc2ccccc2)cc1	4.6	21.0%[59 µM]	-0.2%	29.9µM*	-25.3%[11.4 µM]	39.4%[57.1 µM]
O=C1C=C(O)c2c(O)cccc2C1=O	/	82.1%[59 µM]	/	/	/	-7.8%
Cc1cc(C)c2oc(-c3ccc(Cl)c(NC(=O)c4cccs4)c3)nc2c1	/	-27.3%[59 µM]	38.7%	/	-5.6%	-37.5%
O=C(CSc1ccccn1)Nc1ccc2c(c1)C(=O)c1ccccc1C2=O	-21.1	?	-20.5%	0.0%	50.1µM*	50.1µM*
O=C(c1cccc(F)c1)N1CCC2(CC1)CCN(c1cccc(-c3ccccc3)c1)CC2	/	-11.6%[12.7 µM]	/	/	/	/
CCCCCCn1c(=O)c(-c2ccccc2)c(O)c2ccccc21	2.3	36.4%[12.7 µM]	23.2%	-6.4%	-4.7%	8.2%
COc1cc(N2CCCC2)c(OC)cc1/C=C(/C#N)c1ccc(Br)cc1	/	2.82µM*	?	-4.1%	20µM*	12.6µM*
CC(C)(C)c1ccc(C(=O)N2CCN(C(=O)c3ccco3)CC2)cc1	-0.5	32.7%	25.4%	2.8%	-12.5%	-13.1%
Cc1ccc(S(=O)(=O)Nc2nc3ccc(N)cc3s2)cc1	?	14.0%[59 µM]	-0.9%	-12.2%	-28.0%	-23.3%
Cc1ccc(NC(=O)c2cc(-c3ccc(C)o3)nc3ccccc23)cc1	/	10µM*	-15.1%	?	79.4µM*	-4.2%
SMILES	PI5P4K alpha inh	G9a inh	HP1b chromo inh	PLK1 PBD inh	JMJD2A Tudor	BAZ2B inh
CCOc1ccccc1NC(=O)C(=O)Nc1ccc2nc3n(c(=O)c2c1)CCCCC3	/	-2.8%[59 µM]	11.4%	/	-24.8%	-11.4%
Cc1cc(C(=O)CSc2nnc(-c3ccccc3)n2Cc2ccc3c(c2)OCO3)c(C)n1C	/	28.2µM*	29.3%	-3.7%	-9.8%	-5.8%
COc1ccc(C(C)(O)c2nc(-c3ccc4c(c3)OCO4)cs2)cc1 (stereo not drawn)	-2.3	/	/	-8.0%	/	/
Cc1oc2ncn(CC(C)C)c(=O)c2c1C(=O)NCCCN(Cc1ccccc1)C(C)C	/	-17.8%[59 µM]	16.4%	/	-7.1%	10.4%[57.1 µM]
O=C(NNc1c(Cl)cccc1Cl)c1cccs1	6.4	11.2µM*	14.1%	-9.6%	?	24.9%
CNC(=S)NNC(=O)CCn1nc(C)c(Br)c1C	/	0.7%[59 µM]	22.3%	-10.1%	-16.7%	-2.9%
CCOC(=O)c1ccc2c(c1)nc(SC/C(O)=C(\C#N)c1nc3ccccc3[nH]1)n2CC	-20.8	50.1µM*	27.6%	-7.1%	-29.0%	-2.4%
O=C(CSc1nnc(-c2cccnc2)o1)c1cc2ccccc2oc1=O	-19.6	?	11.1%	-5.4%	-20.1%	-6.4%
COc1ccccc1C(=O)Nc1ccc(N2CCN(Cc3ccccc3)CC2)cc1	-3.2	?	?	1.1%	?	44.7µM*
O=C(Oc1c(Cl)cc(Cl)c2cccnc12)N1CCCCC1	-1.9	-13.0%[12.7 µM]	17.1%	-6.9%	?	3.7%
O=C(Nn1c(COc2ccccc2)nc2ccccc2c1=O)C(Cl)(Cl)Cl	0.0	50.1µM*	-1.0%	-28.7%	-12.1%	0.3%
O=C1NC(=S)S/C1=C\c1ccc2ccccc2c1	-62.3*	-5.4%	-5.2%	29.9µM*	?	50.1µM*
COC(=O)C(c1cc(OC)c(O)c(OC)c1)(N1CCNC(C)C1)C(F)(F)F (stereo not drawn)	0.0	10µM*	37.3%	-12.1%	27.8%	-4.9%
O=C(CSc1ccc2nnc(-c3ccc(Cl)cc3)n2n1)N1CCCc2ccccc21	-4.3	31.6µM*	24.8%	-13.9%	-20.9%	26.8%
O=C(COC(=O)Cc1ccccc1[N+](=O)[O-])NNC(=O)c1ccc([N+](=O)[O-])cc1	-7.1	12.8%[12.7 µM]	37.6%	-2.7%	-14.7%	15.2%
Cc1ccccc1OCC(O)Cn1c2ccccc2c2ccccc21 (stereo not drawn)	/	61.9%	55.6%	0.7%	8.8%	6.3%
Cc1ccccc1C(=O)Nc1ccc(S(=O)(=O)N2CCC(c3nc4ccccc4s3)CC2)cc1	/	-34.3%[59 µM]	3.8%	/	-17.2%	2.4%
Cc1cccc(-c2noc(CCCC(=O)NCC3CCCO3)n2)c1 (stereo not drawn)	-5.8	-10.2%[59 µM]	28.3%	-6.3%	-12.7%	7.3%
CC(C)CCNC(=O)C1(C)CCN1Cc1ccc(-c2ccccn2)cc1 (stereo not drawn)	-4.3	/	/	-15.9%	/	/
COCCN1Cc2cccc(C(=O)N3CCN(c4cc(C)ccc4C)CC3)c2C1=O	-10.8	44.7µM*	25.6%	-17.1%	-28.6%	6.0%
CC(=O)c1ccc(N2CCN(C(=O)CCS(=O)(=O)c3ccc4c(c3)oc(=O)n4C)CC2)cc1	/	-15.1%[59 µM]	26.7%	/	-6.1%	10.8%[57.1 µM]
